# Results published in PubChem BioAssay AID1851 (National Center for Advancing Translational Sciences (NCATS), 2009).
# The campaign covered roughly 16,000 compounds. About 4,000 (25%) were called active. Not shown: some 26% with an inconclusive outcome. Only a sample is shown. Values without a mark were called inactive. The call rests on the fitted dose curve; in most records, active means well fitted curve in the direction sought with a large enough effect; inconclusive means small, poorly fitted or top-dose-only effect, or effect the other way; inactive means no such curve, though single readings can be large or run the other way.
# Biological target: Cytochrome P450 2C9 (Homo sapiens) (UniProt P11712)
# Assay: Cytochrome panel assay with activity outcomes
# Conditions: recombinant CYP, pro-luciferin dealkylation, luminescence, p450-cyp2c9; series mostly up to 57.1 µM; activity, negative = inhibition: at the top concentration
# On the % scale 0 is the no-effect control and ±100 the full control effect.
# Sequence of Cytochrome P450 2C9 (Homo sapiens) (P11712 whole entry, looked up): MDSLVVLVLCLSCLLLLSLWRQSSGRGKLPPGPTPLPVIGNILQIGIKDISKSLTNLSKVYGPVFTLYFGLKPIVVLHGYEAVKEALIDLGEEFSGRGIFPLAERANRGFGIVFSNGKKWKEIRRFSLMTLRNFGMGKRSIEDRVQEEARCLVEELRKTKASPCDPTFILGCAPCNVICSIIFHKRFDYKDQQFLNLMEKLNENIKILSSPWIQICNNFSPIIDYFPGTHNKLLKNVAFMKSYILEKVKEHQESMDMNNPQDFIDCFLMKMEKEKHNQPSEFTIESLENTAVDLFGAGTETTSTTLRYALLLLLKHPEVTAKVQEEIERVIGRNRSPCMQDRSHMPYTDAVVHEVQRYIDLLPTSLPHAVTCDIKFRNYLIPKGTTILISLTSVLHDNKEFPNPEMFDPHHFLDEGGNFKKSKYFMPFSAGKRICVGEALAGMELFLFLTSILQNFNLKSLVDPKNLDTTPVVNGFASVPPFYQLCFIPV
SMILES,"activity, negative = inhibition",AC50
COc1ccc(C(=O)[C@H](Br)[C@H](Br)C(=O)O)cc1,-11.2% [at 11.4 µM],–
C[C@@H](Cc1ccccc1)Nc1ncnc2c1ncn2[C@@H]1O[C@@H](CO)[C@H](O)[C@@H]1O,18.9%,–
CCOC(=O)C1=C(C)NC(=O)N[C@@H]1c1coc2cc(C)cc(C)c2c1=O,-14.5% [at 11.4 µM],–
Cc1cc(=O)oc(C)c1C(=O)N1CCCCC1,1.7%,–
Cn1ccnc1SCC(=O)Nc1sccc1C#N,–,8.91 µM (active)
CCSC(N)=Nc1ccc(C(F)(F)F)cc1,-14.4%,–
Cc1ccc2nc(SCC(=O)NCc3cccs3)c(C#N)cc2c1,-10.6%,–
CCN1CCN(c2cc(=O)n(-c3cc(Cl)ccc3C)c(=O)[nH]2)CC1,7.49%,–
O=C(O)c1ccccc1C(=O)NCc1ccc(F)cc1,-12.1%,–
O=C(/C=C/c1ccc2ccccc2c1)c1ccoc1,5.04%,–
O=C(NCc1ccccc1)c1ccc(S(=O)(=O)N2CCCc3ccccc32)cc1,–,3.16 µM (active)
CCC(CC)C(=O)NCCN1CCN(C(=O)C(CC)CC)CC1,-25.1%,–
CCC(NC(=O)Nc1cc(OC)c(OC)c(OC)c1)(C(F)(F)F)C(F)(F)F,–,14.1 µM (active)
Cn1cc(C(=O)N/N=C/C(Br)=C\c2ccccc2)ccc1=O,-26%,–
COc1ccccc1CNCCCCCCNCCCCCCCCNCCCCCCNCc1ccccc1OC,5.66%,–
C[C@H](N)C1CCC(C(=O)Nc2ccncc2)CC1 (some centres undefined),-14.4%,–
CCN(C(=S)Nc1ccccc1F)C1CCCCC1,-17%,–
N#CCCn1c(=O)c(-c2ccc(F)cc2)nc2cnc(Oc3cccc(Cl)c3)nc21,26.5%,–
O=[N+]([O-])c1ccc(-c2cnc(SCc3ccccc3Cl)[nH]2)cc1,–,3.98 µM (active)
CN(Cc1cccc2ccccc12)Cc1cccc2ccccc12,-23.2% [at 11.4 µM],–
N[C@@H](Cc1ccnnc1)C(=O)O,-15.4% [at 11.4 µM],–
O=Nc1c(O)n(Cc2ccc(Cl)cc2)c2ccccc12,–,1.26 µM (active)
O=C(NCCCN1CCN(C2CCCCC2)CC1)Nc1ccccc1C(F)(F)F,28.7%,–
C=CC(C)(C)c1[nH]c2ccccc2c1C1=C(O)C(=O)C(c2c[nH]c3c(CC=C(C)C)cccc23)=C(O)C1=O,–,7.94 µM (active)

SMILES,"activity, negative = inhibition",AC50
COCCn1c(=O)c(-c2cccc(C#N)c2)nc2cnc(Oc3ccccc3)nc21,–,7.94 µM (active)
O=S(=O)(NCc1cc(-c2ccc(Cl)cc2)no1)c1ccc(Cl)cc1,–,3.98 µM (active)
COc1cccc(-c2cc(NCc3ccc(OC)cc3OC)ncn2)c1,-18.3% [at 2.29 µM],–
COc1ccccc1-c1cncnc1NCc1cccnc1,3.29% [at 2.29 µM],–
CCCC(C(=O)OCCN(CC)CC)(c1ccccc1)c1ccccc1,-47.9% [at 25.6 µM],–
C=CC[C@@H]1C=C[C@H](O/N=C(\C)CCN2CCCCc3nc(C)c(C)cc32)[C@H](CO)O1,0.735% [at 11.4 µM],–
O=C(N/N=C/c1ccco1)c1ccc(Br)o1,16.9%,–
COc1cccc(C(=O)Nc2ccc(NC(=O)c3ccco3)cn2)c1,–,14.1 µM (active)
Cc1ccc(C2NC(c3ccc(C)cc3)C(C)C(=NO)C2C)cc1 (centres undefined),–,6.31 µM (active)
CS(=O)(=O)Nc1cccc(-c2ccc3ncnc(NCCN4CCOCC4)c3c2)c1,19% [at 2.29 µM],–
CN1CCN(c2ncc3nc(-c4cccs4)c(=O)n(-c4ccccc4)c3n2)CC1,-2.31%,–
Cc1noc(C)c1-c1nc(NCCN2CCOCC2)c2ccccc2n1,1.01% [at 2.29 µM],–
CN1CCN(c2ncnc3ccc(-c4cccc(C#N)c4)cc23)CC1,10.4% [at 2.29 µM],–
COc1ccc(/C=N/NC(=O)c2cc(-c3ccc(C)cc3C)nc3ccccc23)cc1COC(C)=O,–,0.794 µM (active)
O=C(CSc1ncnc2nc[nH]c12)c1ccccc1,-26.2% [at 11.4 µM],–
CC(C)(C)c1ccc(OC(=O)Nc2ccc(O)c(C(=O)O)c2)cc1,-20.8% [at 11.4 µM],–
COc1ccc2c(c1OC)C(=O)OC2Nc1ncccc1C (centres undefined),20.3%,–
COc1ccccc1C1(CC(=O)Nc2nccs2)CCOC(C(C)C)C1 (centres undefined),–,10 µM (active)
COC(=O)[C@@]1(Cc2ccccc2)[C@H]2c3cc(C(=O)N4CCCC4)n(CC4CC4)c3C[C@H]2CN1C(=O)c1ccccc1,–,1 µM (active)
NCC[C@H](O)C(=O)N[C@H]1C[C@@H](N)[C@@H](O[C@H]2O[C@@H](CN)[C@@H](O)[C@@H](O)[C@@H]2O)[C@@H](O)[C@@H]1O[C@H]1O[C@@H](CO)[C@@H](O)[C@@H](N)[C@@H]1O,3.41% [at 25.6 µM],–
CN(Cc1ccco1)c1ncnc2ccc(-c3cccnc3)cc12,-16.8% [at 2.29 µM],–
CN(C)C(=O)c1ccc(-c2nccc(NCc3cccnc3)n2)cc1,5.1% [at 2.29 µM],–
O=C(/C=C/c1cccc(Cl)c1)Nc1ccncc1,–,0.0447 µM (active)
OCCNCCCOc1cccc(Cl)c1Cl,-17.8%,–

SMILES,"activity, negative = inhibition",AC50
c1ccc2sc(SCCSc3nc4ccccc4s3)nc2c1,23.1% [at 11.4 µM],–
Fc1ccc(Cn2c(SCc3ccc(F)c(C(F)(F)F)c3)nnc2C(F)(F)F)cc1,–,7.08 µM (active)
NNC(=O)c1ccc[n+](CCc2ccccc2)c1,-1.12% [at 11.4 µM],–
C[C@@H]1CCCC(CC(=O)O)(CC(=O)O)C1,9.77% [at 11.4 µM],–
CCOC(=O)N/N=C1/C[C@@H](O)[C@@H](O)[C@@H]2[C@@H]3C(=O)N(CC)C(=O)[C@H]3CC[C@@H]12,9.77% [at 11.4 µM],–
Cc1ccc(NC(=O)c2cc(N3C(=O)C4CC=CCC4C3=O)ccc2N2CCOCC2)cc1Cl (centres undefined),–,11.2 µM (active)
O=C(c1cc(-c2ccncc2)nc2ccccc12)N1CCN(c2ccc(N3CCOCC3)nn2)CC1,–,1.26 µM (active)
CCOC(=O)N1CCN(C(=O)c2cccn3c(=O)c4cc(Cl)ccc4nc23)CC1,–,8.91 µM (active)
C[C@@H](CCC(=O)O)C(=O)O,3.2% [at 11.4 µM],–
CN(C)Cc1cc(Cl)c(O)c(CN(C)C)c1,-9.61% [at 11.4 µM],–
Cc1ccc(-c2ccc(CCC(=O)O)o2)cc1,-27.5%,–
Cc1cc(C)n(CC(=O)N/N=C/c2ccco2)n1,16.2%,–
Cc1cc(C)n(CCCNCC(O)c2ccccc2)n1 (centres undefined),-11.4%,–
CCc1nnc(NC(=O)c2c(C)nn(-c3ccccc3)c2Cl)s1,–,8.91 µM (active)
OC[C@H]1NC[C@@H](O)[C@@H](O)[C@H]1O,-27%,–
CC(=O)NCCNc1cc(-c2ccccc2CN(C)C)ncn1,10% [at 2.29 µM],–
Cc1cccc(C)c1NC(=O)COc1cccc(/C=N/NC(=O)C(=O)NCc2ccccc2)c1,-7.69%,–
Clc1cccc(C=NC=Nc2cccc(Cl)c2)c1,-9.46%,–
O=C(CSc1nnc2c3ccccc3c3ccccc3c2n1)Nc1ccccc1,–,2.51 µM (active)
CC1CCCN(CCCNC(=O)C2CC(=O)N(c3ccc(F)c(Cl)c3)C2)C1 (centres undefined),17.6%,–
CCN(CC)CCNC(=O)Cn1nc(-c2ccc(C)cc2)ccc1=O,-0.479%,–
COC(=O)c1c(C)nc2ccccc2c1C(=O)O,-8.6%,–
OC[C@H]1O[C@H](n2cnc3c(NC4CCCC4)nc(Cl)nc32)[C@@H](O)[C@@H]1O,-9.28%,–
O=C(CN(C(=O)CSc1nc2ccccc2o1)c1cccc(F)c1)NC1CCCCC1,–,2.24 µM (active)

SMILES,"activity, negative = inhibition",AC50
CCOC(=O)CSc1cc(=O)n(C)c2cc(Cl)ccc12,–,14.1 µM (active)
N#CCCn1c(=O)c(CCc2ccccc2)nc2cnc(Oc3cccc(Cl)c3)nc21,–,3.16 µM (active)
O=C(COc1ccc(Cl)cc1)NCCC1=CCCCC1,–,3.98 µM (active)
CCOC(=O)Cn1c(-c2ccccc2)nc2ccccc2c1=O,–,2 µM (active)
CCC/C=C(\CCC)C(NS(=O)(=O)c1ccccc1)c1ccc(C(F)(F)F)cc1 (centres undefined),–,10 µM (active)
COc1ccc(/C(C#N)=C/c2c(-c3ccc(Cl)cc3)nc3c(C)cccn23)cc1,–,5.01 µM (active)
O=S(=O)(N/N=C\c1cccn1-c1ccccc1)c1ccc2ccccc2c1,4.26%,–
CC(=O)NCCNc1ncnc2ccc(-c3ccc(C(=O)N(C)C)cc3)cc12,3.47% [at 2.29 µM],–
C/C(=N\O)c1cccc[n+]1Cc1ccccc1,-0.751% [at 11.4 µM],–
Cc1cccc(OCCCC(=O)Nc2ccccc2C(F)(F)F)c1,47.3%,–
O=C(NNc1nc2ccccc2s1)C1CC1,-21.8%,–
COc1ccc(C(C(=O)Nc2ccc(F)cc2)N(C(=O)Cn2nnc3ccccc32)C2CC2)cc1 (centres undefined),–,12.6 µM (active)
CCNc1ncc2nc(C)c(=O)n(CCc3ccccc3)c2n1,-5.9%,–
c1ccc(-n2ncc3c2ncn2cnnc32)cc1,-3.21%,–
Cc1ccc(S(=O)(=O)n2ccc(-c3cccc(OCc4c(F)cccc4Cl)c3)n2)cc1,–,1.58 µM (active)
CC(=O)N1CCC2(CC1)CN(C(c1ccccc1)c1ccccc1)C2,3.24%,–
COc1ccc(-c2ccc(/C=C3\C(=O)N(c4ccccc4)N=C3c3ccccc3)o2)c([N+](=O)[O-])c1,–,2.51 µM (active)
Cc1ccc(S(=O)(=O)N[C@@H]2COC(=O)C/C=C\[C@H](C)COC(=O)N[C@@H](C)C(=O)C/C=C\[C@H]2C)cc1,7.18% [at 11.4 µM],–
O=C(O)C[C@H]1OCC=C2C[N@@+]3([O-])CC[C@]45c6ccccc6N[C@@H]4[C@@H]1[C@H]2C[C@H]53,5.86% [at 11.4 µM],–
CN(C)CCNc1nc2c(c(=O)n(C)c(=O)n2C)n1C,4.45% [at 11.4 µM],–
CCOC(=O)C(C)(C)[C@H](O)C(C)C,-6.81% [at 11.4 µM],–
O[C@@H](c1cc(C(F)(F)F)nc2c(Cl)cc(Cl)cc12)[C@@H]1CCCCN1,0.514% [at 11.4 µM],–
